PubChem BioAssay (Tox21)
Several values for one entry are separate records, joined by “and”; a condition that tells them apart may be missing. Equal entries are not always repeated. Records with an inconclusive call do not appear. A number with no mark means an inactive call. Activity calls are given as the source filed them. Calls follow the shape of the dose curve; as a rule, active = well fitted cell-killing curve with a large enough effect in the repeat runs; inconclusive = weak or mixed curves, or effect the other way; inactive = flat fitted curve, though single readings scatter.

test: Human pregnane X receptor (PXR) small molecule agonists, qHTS cell viability counter screen (AID 1346977); conditions: PXR-Luc HepG2 viability, CellTiter-Fluor, 24 h; series mostly up to 92.4 µM; activity change, negative = cytotoxicity: at the top concentration; also: nearly all actives have a fitted effect of over 50% in size
From the text: U.S. Tox21 Program National Center for Advancing Translational Sciences [NCATS] NIH Chemical Genomics Center [NCGC] U.S. Environmental Protection Agency [EPA] National Institutes of Environmental Health Sciences [NIEHS] National Toxicology Program [NTP] U.S. Food and Drug Administration [FDA] Tox21 Assay Overview: The human pregnane X receptor (hPXR) regulates the expression of several drug metabolizing enzymes and induction of these proteins is a major mechanism for developing drug resistance in cancer. One such key enzyme catalyzing the drug metabolism is cytochrome P450 3A4 (CYP3A4). Changes in CYP3A4 expression affect drug metabolism, thereby reducing the therapeutic efficacy and altering toxicological response to a drug and which finally causes adverse drug interaction. To screen Tox21 libraries for compounds that activate hPXR-mediated CYP3A4 gene expression, PXR-Luc HepG2 cells were used. Also cytotoxicity of the compounds was tested in parallel by measuring the cell viability using CellTiter-Fluor assay system in the same wells.
Tox21 Assay Protocol Summary: PXR-Luc HepG2 cells were dispensed at 2,000 per well in 5uL of assay medium containing 5% charcoal-stripped FBS into white solid bottom 1536-well plates (Corning Life Sciences, Corning, NY) using a Multidrop Combi (Thermo Scientific, Waltham, MA) dispenser. The assay plates were incubated at 37 C and 5% CO2 for 5hr, and then 23nL of compounds dissolved in DMSO and positive control were transferred using a Pintool station (Wako, San Diego, CA). The assay plates were incubated at 37C and 5% CO2 for 24hr. For cytotoxicity read, after 23hr incubation at 37C, 1uL CellTiter-Fluor reagent (Promega Corporation, Madison, WI) was added to each well of the assay plates using Flying Reagent Dispenser (FRD, Aurora Discovery, San Diego, CA). After 1hr incubation at 37C and 5% CO2, the fluorescence signal was quantified using a ViewLux plate reader (PerkinElmer, Shelton, CT).
% is scaled to controls: 0 for no effect and ±100 for the full control effect; potency is read from the fitted curve at half-maximal effect.

Row | Structure (SMILES) | activity change, negative = cytotoxicity | Potency
1 | CCc1c(Br)c(Br)c(Br)c(Br)c1Br | 5.44% | 
2 | O=C1C=CC(=O)N1c1ccccc1 |  | 48.6 µM (active)
3 | O=C1NCCN1CCN1CCC(c2cn(-c3ccc(F)cc3)c3ccc(Cl)cc23)CC1 |  | 29.8 µM (active)
4 | Brc1ccccc1-c1ccccc1 | -3.25% | 
5 | CC1=CCC(=O)O1 | 7.07% | 
6 | C=CC(=C)CC/C=C(\C)CCC=C(C)C | 6.03% [at 19 µM] | 
7 | CC1(C)COCN1 | 1.68% | 
8 | CCC(C)c1ccccc1 (stereo not given) | 2.63% | 
9 | CSc1ccc2c(c1)N(CCC1CCCCN1C)c1ccccc1S2 (stereo not given) |  | 19.3 µM (active) and 26.6 µM (active)
10 | CN1CCN(C2Cc3ccccc3Sc3ccc(Cl)cc32)CC1 (stereo not given) |  | 26.6 µM (active)
11 | OCCCS | 0.569% | 
12 | CC(C)(C)c1n[nH]c(=O)n(N)c1=O | -0.686% | 
13 | COC(=O)CC(C)CCC=C(C)C (stereo not given) | -9.69% | 
14 | CCCC(CC)CCCCCCCN (stereo not given) | 8.75% | 
15 | CCCCCCCOC(=O)c1ccccc1C(=O)OCCCCCCC | 0.897% | 
16 | c1cc[nH]c1 | 1.5% | 
17 | CN1[C@@H]2CC[C@@H]1CC(OC(=O)C(CO)c1ccccc1)C2 (stereo not given in full) | 1.14% [at 42.5 µM] | 
18 | c1cc(OCC2CO2)cc(OCC2CO2)c1 (stereo not given) |  | 60.6 µM (active)
19 | CC(C)=C1CC[C@@H](C)CC1=O | -0.461% | 
20 | CCN(CC)CCNc1ccc(CO)c2sc3ccccc3c(=O)c12 |  | 7.5 µM (active)

Row | Structure (SMILES) | activity change, negative = cytotoxicity | Potency
21 | CC(C)=CCCC(C)CCOC(=O)C(C)C (stereo not given) | -0.195% | 
22 | NCCCCCCNCCCCCCN | -1.78% | 
23 | CCc1cccc(C)c1 | -0.276% | 
24 | COc1nccnc1CC(C)C | -1.38% | 
25 | CCCCCCCCCCCC(=O)N(CC)CC | -1.9% | 
26 | CCCCCCCCCCCCN(CCO)CCO |  | 48.4 µM (active)
27 | CC(=O)OC(OC(C)=O)c1ccc([N+](=O)[O-])o1 |  | 49.4 µM (active)
28 | CC1=C(/C=C/C(C)=C/C=C/C(C)=C/C(=O)Nc2ccc(O)cc2)C(C)(C)CCC1 |  | 49.8 µM (active) and 26.6 µM (active)
29 | Cc1cc(C)c(C=O)c(C)c1 | 0.209% | 
30 | O=C1OC(=O)c2cccc3cccc1c23 | -17.7% | 
31 | O=S(=O)(O)CCCN1CCOCC1 | 4.96% | 
32 | CCOC(/C=C(\C)CCC=C(C)C)OCC | -1.36% | 
33 | COc1ccccc1OCCNCC(O)COc1cccc2[nH]c3ccccc3c12 (stereo not given) |  | 23.7 µM (active)
34 | CC(C)C(=O)OCc1ccccc1 | -0.0784% | 
35 | CCCCCCC(C)OC(=O)COc1nc(F)c(Cl)c(N)c1Cl (stereo not given) | 0.195% | 
36 | Clc1ccc(C(Cn2ccnc2)OCc2c(Cl)cccc2Cl)c(Cl)c1 (stereo not given) |  | 23.7 µM (active)
37 | O=Nc1ccc(NO)cc1 | -18.5% | 
38 | CCO[Si](C)(C)OCC | 1.64% | 
39 | COc1cc(C=C2CCC/C(=C\c3ccc(O)c(OC)c3)C2=O)ccc1O |  | 29.8 µM (active)
40 | C=C/C=C/C=C/CCCCC | 3.3% [at 19 µM] | 
